Assay in all cases: Primary qHTS to identify gynecologic anti-cancer compounds using libraries of approved drugs and bioactive compounds (AID 1345084); also: nearly all actives have a fitted effect of over 55% in size
For orientation: In qHTS, concentration-response curves come from the screen itself.

The test system of assay [1] is HeLa. The settings on record: Gynecologic cancer cell panel viability, ATPlite luminescence, 48 h; series mostly up to 57.5 µM. Put shortly: (§1)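 Cell viability after 48 h drug treatment, ATPlite luminescence readout; five doses.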
Background: In ATP-based viability assays light output follows the ATP content of the culture.

The test system of assay [2] is JEG-3. The settings on record: Gynecologic cancer cell panel viability, ATPlite luminescence, 48 h; series mostly up to 57.5 µM. Put shortly: as §1
Assay [3] deals with Hek293T. The settings on record: Gynecologic cancer cell panel viability, ATPlite luminescence, 48 h, control line for the selectivity index; series mostly up to 57.5 µM. The method, boiled down: as §1

The structures appear in SMILES notation. Results filed as inconclusive are left out. A call without a number means that no potency is given here. The source made the active and inactive calls. Calls follow the shape of the dose curve; as a rule, active = well fitted cell-killing curve with a large enough effect; inconclusive = small, poorly fitted or top-dose-only effect, or effect the other way; inactive = flat fitted curve, though single readings scatter.
Potency is read from the fitted curve at half-maximal effect.

As to `C=C1C(=O)O[C@@H]2C3=C(C)CCC[C@]3(C)CC[C@@]12O`, the Potency entry in assay [1] and in assay [2] was “inactive” each time.
As to `COC(=O)N1CCC(n2ncc3c(N4CCOCC4)nc(-c4ccc(NC(=O)NC5CC5)cc4)nc32)CC1`, the Potency in assay [3] was 0.631 µM (active). In addition, in assay [2], the Potency entry was “inactive”.
Regarding `C=CS(=O)(=O)NC1CCN(C(=O)CNc2cc(I)c(Cl)cc2OC)CC1`, the Potency entry in assay [2] is “inactive”.
Consider `O=C1Nc2nc(-c3c(O)cccc3OCC3CC3)cc([C@@H]3CCCNC3)c2CO1`, for which the Potency result in assay [1] and in assay [2] was “inactive” throughout.
Regarding `O=C(Nc1ccccc1Cl)c1cnc2ccc(C3CCNCC3)cn12`, the Potency entry in assay [1] and in assay [3] was “inactive” throughout.

For the origin of these results see PubChem BioAssay (NCATS).
